From PubChem
AmpC inh detg: AmpC beta-lactamase inhibition with detergent present | P00811 | AmpC hydrolysis of nitrocefin, absorbance 480 nm, 0.01% Triton | Potency, µM (titrated, usually from 114 µM), inactives show at the highest dose activity change, negative = inhibition, hits mostly inhibitors | 0.041% of 370,000 active | AID 485294;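 further: potency means the concentration at half of the fitted maximal effect; 0% = no-compound wells and -100% = no-enzyme wells; nearly all actives have a fitted effect of over 25% in size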
Target sequence (P00811 whole entry, looked up): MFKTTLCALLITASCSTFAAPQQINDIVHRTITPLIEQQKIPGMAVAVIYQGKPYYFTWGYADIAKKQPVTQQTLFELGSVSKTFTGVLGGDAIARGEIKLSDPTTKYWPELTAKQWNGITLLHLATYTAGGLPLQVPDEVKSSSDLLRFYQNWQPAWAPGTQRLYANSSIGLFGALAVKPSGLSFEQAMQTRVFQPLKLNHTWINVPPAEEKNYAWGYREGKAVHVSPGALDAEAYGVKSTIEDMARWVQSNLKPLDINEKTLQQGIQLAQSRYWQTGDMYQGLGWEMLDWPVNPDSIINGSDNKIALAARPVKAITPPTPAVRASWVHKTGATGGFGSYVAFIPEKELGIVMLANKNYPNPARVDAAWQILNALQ
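AmpC (5.3 nM in the dispensed reagent) in 20 mM phosphate pH 7.0 with 0.01% (detergent screen) or 0.0001% Triton X-100 was preincubated with compounds for 15 min at room temperature. Nitrocefin was then added from an 800 uM solution, and hydrolysis was followed at 480 nm.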
HCV inh: blocks hepatitis C virus; Huh7.5.1 HCVcc-Cre infection, luciferase reporter, 44 h; Potency, µM (highest dose often 41.8 µM), inactives show at the top dose activity change, negative = inhibition, most hits filed as inhibitors; 3.4% of 340,000 active; AID 651820; further: potency means the concentration at half of the fitted maximal effect
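Whole-lifecycle infectious HCVcc-Cre system; cells 1,000/well, compound then virus (~0.5 moi) added 4 h after plating, 44 h culture. Luciferase read 15 sec following 15 min substrate incubation, room temp.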
FMDV antiviral: blocks foot and mouth disease virus. FMDV antiviral cell-based qHTS. Potency, µM (titrated, usually from 57.9 µM), inactives show top-dose activity change, negative = inhibition, actives largely listed as inhibitors. 1.2% of 410,000 active; calls by dose curve; tested in HEK293T cells; further: read-out not given here; potency means the concentration at half of the fitted maximal effect; nearly all actives have a fitted effect of over 45% in size
HCMV antiviral: human cytomegalovirus inhibition. HFF cells, HCMV-luciferase reporter, 72 h; hits give low values. activity change, negative = inhibition, % at 57.5 µM. 4.5% of 410,000 active; in the data active means activity change below about -60%; inconclusive means no clear call, values can overlap the other calls; inactive means above about -39%
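Inhibition of viral replication was scored as loss of reporter luminescence in HFFs infected with HCMV-luciferase (MOI 1 PFU/cell) for 72 h; compounds tested at 2 doses, normalized to buffer and Salinomycin controls.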
AmpC inh no detg: AmpC beta-lactamase inhibition without detergent. AmpC nitrocefin hydrolysis, absorbance 480 nm, 0.0001% Triton. Potency, µM (series often up to 57.1 µM), without a hit: top-dose activity change, negative = inhibition, most hits filed as inhibitors. 0.52% of 330,000 active;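 further: potency means the concentration at half of the fitted maximal effect; plate controls were no compound for no effect and no enzyme for full effect; nearly all actives have a fitted effect of over 20% in size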
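20 mM phosphate pH 7.0 + 0.01% (detergent screen) or 0.0001% Triton X-100; 5.3 nM AmpC reagent; cpd preinc 15 min RT; nitrocefin (800 uM stock) to start; A480 q20 s × 4 min; Activity was normalised to no-enzyme and no-compound control wells.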
An asterisk follows results filed as active; ? = inconclusive; · = no result shown. Shown are actives, neighbours in structure and some others; about 7.3% of the full set was active somewhere. Unless noted, the call rests on the fitted dose curve; in most records, active means well fitted curve in the direction sought with a large enough effect; inconclusive means small, poorly fitted or top-dose-only effect, or another doubt; inactive means no such curve, though single readings can be large; an effect the other way counts as inactive or inconclusive. Unless noted, on the % scale 0 is the no-effect control and ±100 the full control effect.

SMILES	AmpC inh detg	HCV inh	FMDV antiviral	HCMV antiviral	AmpC inh no detg
Cc1cc(C(=O)Nc2ccccc2-c2nc(CNC(=O)c3ccccc3Cl)c(C)o2)c(C)o1	·	·	16%	·	·
FC(F)(F)c1cc(-c2cnc3ccc(NCc4ccco4)nn23)cc(C(F)(F)F)c1	·	·	·	-10	·
O=C(CNC(c1ccccc1)c1ccccc1)Nc1ccccc1-c1ccccc1	-4%	?	?	-71*	-13%
CCCC(=O)C1=C(c2ccc(C)cc2)N(C(=O)CCC)n2cnnc2S1	0%	·	-21%	-95*	·
O=C(NCC(=O)N1CCOCC1)c1ccccc1	0%	7%	14%	-5	-26%
Cc1cccc(NC(=O)CSc2nnc(CNC(=O)c3ccco3)n2C)c1	3%	22%	-7%	16	-10%
O=C(Nc1cccnc1)c1ccc([N+](=O)[O-])o1	-7%	?	-24%	-29	-1%
C=CCn1c(SCc2ccc(C(=O)NCCO)cc2)nc2sc(C)c(C)c2c1=O	6%	?	?	-25	196%
Cc1cc(C(C)(C)CC(C)(C)C)ccc1OCCOCC[N+](C)(C)Cc1ccccc1	?	2.8µM*	?	-94*	262%
CC(C)(C)N(NS(=O)(=O)c1ccc(F)cc1)c1ccccc1	-5%	51%	11%	?	-22%
COC(=O)c1ccc(NC(=O)CSc2nnc3c4ccccc4n(C(C)C)c3n2)cc1	-3%	·	?	0	·
CCN(CC)CCn1c2ccccc2c2nc3ccccc3nc21	-12%	?	-15%	-102*	-15%
CC1CCCN(C(=O)C2CCN(S(=O)(=O)c3cccs3)CC2)C1 (stereo unspecified)	0%	5%	-6%	-23	6%
Cc1ncc2c(c1CNC(=O)c1ccccc1F)CCN(C(=O)c1ccc3c(c1)OCCO3)C2	·	·	-8%	·	·
CCCCC(CC)COC(=O)c1ccccc1C(=O)OCC(CC)CCCC (stereo unspecified)	-16%	5.6µM*	-10%	54	-18%
NC(=O)c1oc2ccccc2c1NC(=O)c1ccc(F)cc1	-15%	?	-25%	83	-15%
CC(C)N1CCC(N2CCN(CCCc3ccccc3)CC2CCO)CC1 (stereo unspecified)	5%	?	-14%	-16	-29%
COc1ccc(NC(=O)CSc2ccc(-c3sc(C)nc3C)nn2)cc1	-3%	?	?	31	23%
COCCC(=O)Nc1ccc2c(c1)CN(C(=O)CSC)CC2	-2%	3%	-8%	10	-3%
CCOc1ccc(/C=N/NC(=O)C2CC2)c(OCC)c1	-5%	4.5µM*	-12%	-28	9%
COc1ccc(NS(=O)(=O)c2ccc(OC)c(N(C)S(=O)(=O)c3ccc(Cl)cc3)c2)cc1	4%	?	·	-90*	-28%
Clc1cccc(Cl)c1CON/C=N/c1ncnc2sccc12	1%	11µM*	?	?	1.1µM*
O=C1c2ccccc2S(=O)(=O)N1Cc1nc2ccccc2s1	-6%	20%	?	-73*	-6%
Clc1ccc(C(c2ccccc2)N2CCNCC2)cc1 (stereo unspecified)	?	11µM*	-4%	45	40%
COc1ccc(S(=O)(=O)N2CCN(C(c3ccccc3)c3ccccc3)CC2)cc1NC(C)=O	3%	3.2µM*	-5%	26	-12%
SMILES	AmpC inh detg	HCV inh	FMDV antiviral	HCMV antiviral	AmpC inh no detg
CC(C)CC(=O)C(=O)O	·	2%	-13%	-10	·
Cc1cc(C)c(NC(=O)COc2nc3ccccc3nc2C)c(C)c1	?	11µM*	-27%	?	-10%
COc1ccc(C(=O)Nc2ccccc2C(=O)N2CCOCC2)cc1	?	2%	26%	14	2%
COc1ccc(S(=O)(=O)NCCc2sc3nc(-c4ccc(C)cc4)nn3c2C)cc1C	2%	·	4%	-94*	·
CCNc1ccc2noc3c2c1C(=O)c1ccccc1-3	1%	?	-21%	-37	137%
COc1cccc(C(=O)NC2CC3CCCC(C2)N3CC(=O)Nc2ccccc2C(F)(F)F)c1 (stereo unspecified)	?	6.3µM*	-22%	?	24%
COC(=O)c1cccc(C(=O)NCc2nc(-c3ccccc3NC(C)=O)oc2C)c1	·	·	14%	·	·
O=C(Nc1ccccc1Cl)NC1(C(=O)NCCCN2CCOCC2)CCCCC1	-8%	15%	-9%	-62*	-8%
COc1ccc(-c2cc3nc(-c4ccccc4)cc(N4CCN(C(C)=O)CC4)n3n2)cc1	·	·	?	-37	·
Cc1[nH]c2ccccc2c1/C=N/NC(=O)c1cccs1	2%	?	31%	105	-28%
O=C(c1cnccn1)N1CC(=O)N2[C@@H](CO)[C@H](c3ccc(Br)cc3)[C@@H]2C1	·	·	·	-23	·
COc1cc(Cl)ccc1OCc1cc(C(=O)N(C)Cc2cccc3cnccc23)no1	5%	8.9µM*	?	?	105%
COc1cccc(CNC(=O)c2ccc(-n3c(C)cc4c3CCC(C)C4)cc2)c1 (stereo unspecified)	19%	·	-22%	-83*	·
c1ccc(-c2c(-c3ccccc3)n(Cc3ccco3)c3ncnc(NCCCn4ccnc4)c23)cc1	-7%	?	?	·	179%
Cc1ccc(S(=O)(=O)N2CCN(c3ncnc4sccc34)CC2)cc1	-12%	6.3µM*	?	-85*	-17%
COc1ccc(N(C(=O)C2COc3ccccc3O2)C(C(=O)NC2CCCCC2)c2ccccc2)cc1OC (stereo unspecified)	-8%	?	-9%	-63*	-15%
COc1ccc(CC(=O)NC2CC(=O)N(c3cccc(F)c3)C2)cc1OC (stereo unspecified)	-1%	·	-9%	3	·
COc1ccc(-c2nc3c(n2O)CCc2c-3no[n+]2[O-])cc1	-2%	11%	-3%	-68*	-11%
O=C(Cn1nnc(-c2ccc(F)cc2)n1)Nc1cccc(S(=O)(=O)N2CCCC2)c1	2%	22µM*	-25%	-60*	-26%
COc1cc(NC(=O)CCc2c(C)nc3cc(-c4ccccc4)nn3c2C)cc(OC)c1OC	21%	·	-22%	-104*	·
CN(C)c1ccc(C(=O)N/N=C/C23CC[C@@H](O)CC2(O)CC[C@@H]2[C@@H]3CCC3(C)C(C4=CC(=O)OC4)CCC23O)cc1 (stereo partly specified)	6%	-30%	?	-99*	70%
Cc1ccc2[nH]c3c(NCc4ccco4)ncnc3c2c1	-8%	11µM*	-10%	-94*	-35%
Cc1ccc(-c2nc(C3CCN(S(=O)(=O)c4ccc(C(C)(C)C)cc4)CC3)no2)cc1	?	18%	-24%	-98*	-20%
Cn1c(-c2ccccc2)c(C=O)c2ccccc21	3%	?	9%	-12	-23%
COc1ccc(CC(=O)O/N=C(\N)c2ccncc2)cc1OC	·	·	-6%	-23	·
